Sa growth 42C = blocks Staphylococcus aureus growth; S. aureus RN4220 growth, OD600, 20 h, 42 °C; hits give low values; relative growth, % (no concentration beside the values); actives 0.53% (n = 170,000); AID 720641;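 active = relative growth at most 50% at the other temperature and 20+ points below 30 °C, or under 10% at both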
S aureus helic = blocks Staphylococcus aureus DNA helicase; inhibition, % (no concentration beside the values); actives 0.05% (n = 120,000); AID 485395; purified S. aureus helicase, fluorescence unwinding assay; in the data active = inhibition above about 25%, passing the limit was not always enough;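 also: 0% = mean of negative control wells and 100% = mean of positive control wells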
Active calls of the source: *; x = no result given. The list is not random: actives were taken first. Their share in the collection is about 0.52%.

SMILES | Sa growth 42C | S aureus helic
N#CC(C#N)=NNc1ccc(SC(F)F)cc1 | 0.9* | 30
O=C(Oc1ccccc1OC(=O)c1ccccc1)c1ccccc1 | 96 | 11
CCC1CCc2[nH]c(=S)c(C#N)c(C(F)(F)F)c2C1 (centres undefined) | 8.0* | 16
CCOC(=O)c1ccccc1NC(=O)N1CCc2c(sc(C)c2CC)C1c1ccccc1 (centres undefined) | 107 | x
COc1ccc(CCNC(=O)c2c[nH]n3c(=O)c(Cc4ccccc4Cl)c(C)nc23)cc1OC | 0.7* | x
O=S(=O)(c1ccccc1)c1nc(-c2cccs2)oc1N1CCCCC1 | 106 | x
CCSc1ncc(Cl)c(C(=O)N(Cc2ccccc2)Cc2ccco2)n1 | 95 | x
COc1ccc(-c2nnc(NC(=O)c3ccc(S(=O)(=O)N4CCCCC4)cc3)o2)cc1 | 20 | 1
C[C@H]1COc2c(N3CCN(C)CC3)c(F)cc3c(=O)c(C(=O)O)cn1c23 | -0.5* | x
CCOC(=O)N1CCN(C(=O)c2ccc(Br)cc2)CC1 | 90 | -13
Cc1cccc(C(=O)NC(C)C(=O)Nc2ccnn2C2CCCC2)c1 (centres undefined) | 96 | -19
CN1C(=O)S/C(=C/c2ccc(-c3ccc(C(=O)O)c(Cl)c3)o2)C1=O | 58 | 12
COc1ccc(NC(=O)CCS(=O)(=O)c2nc(-c3cccs3)cc(C(F)(F)F)n2)cc1 | 88 | x
COc1ccc(-c2ccnc(SC)n2)cc1 | 129 | x
CCCSC(=S)c1c(C)[nH]n(-c2ccc(C)cc2)c1=O | 123 | x
O=C(O)c1cn(-c2ccc(F)cc2)c2cc(N3CCNCC3)c(F)cc2c1=O | -0.9* | x
COc1cc(Cl)cc(C(=O)O)c1O | 101 | 2
O=C(OCc1ccc(F)cc1)c1cc(-c2ccco2)nc2ccccc12 | 6.6* | 1
CC1=C(c2ccc(C)c(C)c2)S(=O)(=O)NC1=O | 103 | 5
Cc1c(C(=O)Oc2cccc3cccnc23)oc2ccccc12 | 97 | 3
NC(=O)c1ccccc1OCC(=O)N1CCOCC1 | 110 | 9
Nc1ccccc1NCCO | 88 | -22
O=C(CN1C(=O)c2ccccc2C1=O)Oc1ccc2ccccc2c1 | 82 | 12
Cc1ccc(C(=O)c2cn(Cc3ccccc3C)c3nc(C)ccc3c2=O)cc1 | 104 | x
CCOc1ccccc1CNC(=O)C(C)n1ncn2cccc2c1=O (centres undefined) | 103 | 14
SMILES | Sa growth 42C | S aureus helic
CN1CCC(NC(=O)c2cccs2)CC1 | 109 | 1
CC(=O)OCC1=C(C(=O)O)N2C(=O)[C@@H](NC(=O)CSc3ccncc3)[C@H]2SC1 | -0.3* | x
CN(Cc1ccccc1)C(=O)CSc1ncn[nH]1 | 98 | 7
O=C1CC(Sc2ccc(Cl)cc2)C(=O)N1c1ccc(Br)cc1 (centres undefined) | 97 | 0
N[C@@H](C(=O)N[C@@H]1C(=O)N2C(C(=O)O)=C(Cl)CS[C@H]12)c1ccccc1 | -0.9* | x
CCC(C)NC(=O)CSc1nc2ccsc2c(=O)n1-c1cccc(Cl)c1Cl (centres undefined) | 111 | 8
c1ccc(-c2cccc(-c3ccccn3)n2)nc1 | 2.4* | 12
O=C(O)CNCC(O)Cn1c2ccccc2c2ccccc21 (centres undefined) | 110 | 22
O=C1C(=Cc2cccnc2)C(=O)c2ccccc21 | 64 | -5
Nc1nc(C(F)(F)F)nn1C(=O)c1ccc(Br)cc1 | 96 | -8
O=C(CC(=O)c1ccccc1O)c1ccc(Cl)cc1 | 1.1* | -2
COc1cccc(Cn2nnc3c(=O)[nH]c(C4CCN(C(=O)c5ccccc5)CC4)nc32)c1 | 0.8* | 8
CCOC(=O)C1=C(O)c2ccccc2C1=O | 122 | 4
COCC1=C(C(=O)OC(C)OC(=O)OC(C)C)N2C(=O)[C@@H](NC(=O)C(=NOC)c3csc(N)n3)[C@H]2SC1 (some centres undefined) | 16 | x
COC(=O)c1ccc(O)c(Sc2cc(C(=O)OC)ccc2O)c1 | 1.9* | 3
CCOc1ccc(CCNC(=O)Cn2sc3nc(C)cc(C)c3c2=O)cc1 | 6.2* | 24
CCC(=O)O[C@H]1[C@H](O[C@@H]2[C@@H](C)[C@H](O[C@H]3C[C@@](C)(OC)[C@@H](O)[C@H](C)O3)[C@@H](C)C(=O)O[C@H](CC)[C@@](C)(O)[C@H](O)[C@@H](C)C(=O)[C@H](C)C[C@@]2(C)O)O[C@H](C)C[C@@H]1N(C)C | -0.9* | x
COc1ccc2c(c1)c1c(c(=O)n(-c3cccc(Cl)c3)c(=O)n1CC(=O)NCC1CCCO1)n2C (centres undefined) | 106 | x
c1ccc2c(c1)N1CCN2CC1 | 94 | -9
COc1ccc(-c2nc3c(cc2C#N)c(=O)n(C)c(=O)n3CC(C)C)cc1 | 89 | 8
CN(CC1CCCO1)S(=O)(=O)c1ccc(C(=O)Nc2ccc3c(c2)C(=O)NC3=O)cc1 (centres undefined) | 96 | -9
O=C(NCc1ccncc1)c1cccc(Oc2ccccc2)c1 | 105 | 0
O=C(O)c1cccc(Oc2cccc(C(F)(F)F)c2)c1 | 118 | 7
O=C1CSC(=S)N1c1cccc(C(F)(F)F)c1 | x | -2
CCOC(=O)c1c(-c2ccc(C)o2)csc1NC(=S)NC(=O)N(C)C | -0.6* | 10
SMILES | Sa growth 42C | S aureus helic
C/C=C/C=N/N=C/C1=C(N2CCOCC2)C(=C\c2ccccc2)/CC1 | 114 | 4
COC(NC(=O)Nc1nc2ccccc2s1)(C(F)(F)F)C(F)(F)F | 5.5* | 3
N=c1n(CCN2CCCCC2)c2ccccc2n1CC(O)COc1ccc(Cl)cc1Cl (centres undefined) | 0.3* | x
NC(=O)N/N=C/c1ccc(-c2ccc(SC(F)F)cc2)o1 | 101 | -4
CN(C)c1ccc(/C=C2\CCC(C3CCCC3)C2=O)cc1 (centres undefined) | 95 | 3
COc1ccc(C(=O)Nc2ccc(NC(=O)c3ccco3)cc2)cc1OC | 108 | -5
Cc1c(C#N)c(N)n(Cc2cc(C(F)(F)F)cc(C(F)(F)F)c2)c1C | -0.1* | 14
COc1cc(C=Nc2ccccc2)cc(OC)c1O | 99 | 6
Clc1cc2c(c3ncccc13)OCN(CCC1=CCCCC1)C2 | 0.1* | 11
CCNC(=O)/N=C1\NC(=O)C(C(C)C)O1 (centres undefined) | 86 | -7
Cc1oc2c(c1C(=O)NCCCn1ccnc1)C(=O)c1ccccc1C2=O | -0.8* | 34
Cc1cc2nc3ccc(=[N+](C)C)cc-3sc2cc1N | 209 | 132*
Nc1c(-c2ccccc2)nnn1-c1ccccc1 | 114 | 8
CC1=NN(c2cccc(C(F)(F)F)c2)C(=O)C1 | 0.4* | -5
N#Cc1cc(-c2ccc(Cl)cc2)no1 | 103 | 7
CCCn1c(SCc2nc(-c3ccc(OC)c(OC)c3)no2)nnc1-c1ccccc1 | 106 | x
O=C(Nc1ccccc1)c1ncn(-c2ccccc2)n1 | 97 | -19
O=C(Oc1ccc2ccccc2c1CN1CCOCC1)c1cc(=O)[nH]c2ccccc12 | 85 | 10
COc1cc2nc(N(C)C)nc(N)c2cc1OC | 88 | 44*
Cc1ccc(NC(=O)c2ccc(=O)n(CC(=O)Nc3cccc(C)c3)n2)cc1 | 114 | x
